Compound activity as filed in PubChem.
Rows were chosen to be rich in hits. Some 15% of all compounds tested hit in one or more screens of this group.
DT40 TDP1 no CPT: qHTS for Inhibitors of human tyrosyl-DNA phosphodiesterase 1 (TDP1): qHTS in cells in absence of CPT | DT40 Tdp1-/- hTDP1 cells, no CPT, ATP luminescence, 48 h | Potency, µM (highest dose often 46.2 µM), without a hit: at the highest dose activity change, negative = growth inhibition, most hits filed as inhibitors | 420,000 tested, 15% active | AID 686978, 2013; further: nearly all actives have a fitted effect of over 55% in size
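Camptothecin absent (DMSO only). Human TDP1-complemented DT40 knockout cells, 400 cells/well, 37 °C for minimum 48 hr; ATP measured via CellTiter-Glo, 30 min dark incubation, luminescence.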
ELG1 repair inh: ELG1-dependent DNA repair inhibition; HEK293T ELG1-luciferase reporter, luminescence, 16 h; DNA damage induced by 5-fluorouridine; 330,000 tested, 2.3% active; Potency, µM (highest dose often 46.1 µM), without a hit: at the highest dose activity change, negative = inhibition, actives largely listed as inhibitors; further: nearly all actives have a fitted effect of over 55% in size
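Reporter activity after DNA damage by 5-fluorouridine is monitored. Compound-treated cells incubate 16 hr at 37 °C, then ONE-Glo is added for 30 min before luminescence reading.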
TDP1 cell CPT: DT40-hTDP1 cell growth loss with CPT | chicken DT40 Tdp1-/-;hTDP1 cells + 20 nM CPT, ATP luminescence, 48 h | Potency, µM (titrated, usually from 46.2 µM), for inactives: at the top dose activity change, negative = growth inhibition, usual class: inhibitors | 420,000 tested, 12% active | AID 686979; further: nearly all actives have a fitted effect of over 55% in size
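Chicken DT40 Tdp1-/- cells stably complemented with human TDP1 were seeded at 400 cells/well in medium containing 20 nM camptothecin, exposed to pin-transferred compounds, and grown at 37 °C for at least 48 hr. Viability was read as ATP luminescence.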
Gal4-VP16 FLuc: counter-screen for ROR gamma inhibitors: Gal4-VP16 reporter; 310,000 tested, 3.5% active; Drosophila S2 Gal4-VP16 UAS-luciferase, luminescence, 20 h; Potency, µM (doses to about 53.6 µM), for the others: at the highest dose activity, negative = inhibition, hits mostly inhibitors; AID 2546;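 further: Gal4-VP16 expression switched on by copper sulfate through the metallothionein promoter; nearly all actives have a fitted effect of over 50% in size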
ALOX12 inh: ALOX12 (human) lipoxygenase inhibition | P18054 | purified 12hLO, xylenol orange hydroperoxide absorbance | Potency, µM (series often up to 108 µM), inactives show at the highest dose activity change, negative = inhibition, usual class: inhibitors | 580,000 tested, 1.1% active | AID 1671190
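Purified human 12hLO (150 nM final) in 25 mM Hepes, 0.01% Triton X-100, pH 7.0 was preincubated 15 min at room temperature with compound. Then 40 uM arachidonic acid was added, 30 min. Hydroperoxide was read by Fe-XO absorbance ratio 573/405 nm.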
RORgamma inh: ROR gamma (mouse) transcription inhibition; Drosophila S2 Gal4-RORgamma UAS-luciferase reporter, 20 h; Potency, µM (doses to about 53.6 µM), for the others: at the top dose activity change, negative = inhibition, most hits filed as inhibitors; 310,000 tested, 5.4% active; further: nearly all actives have a fitted effect of over 60% in size
Target sequence (P51450 whole entry, looked up, the tested form may be a part): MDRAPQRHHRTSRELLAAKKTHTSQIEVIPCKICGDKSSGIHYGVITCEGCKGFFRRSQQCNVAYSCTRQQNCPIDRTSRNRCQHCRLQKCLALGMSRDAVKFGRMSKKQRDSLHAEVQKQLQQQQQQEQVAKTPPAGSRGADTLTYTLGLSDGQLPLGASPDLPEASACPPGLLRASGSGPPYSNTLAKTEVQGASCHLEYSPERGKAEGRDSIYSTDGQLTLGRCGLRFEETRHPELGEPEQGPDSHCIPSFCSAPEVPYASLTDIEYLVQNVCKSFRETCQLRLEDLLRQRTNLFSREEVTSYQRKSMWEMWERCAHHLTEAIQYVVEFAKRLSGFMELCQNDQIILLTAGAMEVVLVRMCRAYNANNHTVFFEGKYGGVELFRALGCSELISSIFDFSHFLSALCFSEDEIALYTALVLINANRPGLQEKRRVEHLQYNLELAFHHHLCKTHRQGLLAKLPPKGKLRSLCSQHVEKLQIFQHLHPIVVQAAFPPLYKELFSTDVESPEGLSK
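Stable Schneider cell line, Gal4 DNA-binding domain fused to ROR gamma, UAS-luciferase. Cmpd 1 hr RT → CuSO4 700 uM final → 20 hr RT → luciferase reagent 10 min → luminescence.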
Starred values were filed as active, the others as inactive; u = inconclusive; x = no result shown; ! = not confirmed by another sample; [ ] = remark or other dose. The call rests on the fitted dose curve; in most records, active means well fitted curve in the direction sought with a large enough effect; inconclusive means small, poorly fitted or top-dose-only effect, or another doubt; inactive means no such curve, though single readings can be large; an effect the other way counts as inactive or inconclusive. On the % scale 0 is the no-effect control and ±100 the full control effect; potency means the concentration at half of the fitted maximal effect.

SMILES	DT40 TDP1 no CPT	ELG1 repair inh	TDP1 cell CPT	Gal4-VP16 FLuc	ALOX12 inh	RORgamma inh
O=C(COC(=O)c1ccco1)Nc1ccc(Cl)c(C(F)(F)F)c1	x	x	x	x	-3%	x
COc1cc2ncc(-c3ccccc3)nc2cc1OC	25µM*	x	21µM*	x	-6%	x
CC1=C(C(=O)N(C)C)C(c2ccc(Cl)cc2)N2C(CC(=O)NCC3CCCO3)=CSC2=N1 (stereo not given)	x	x	x	x	30%	x
COc1ccc(C)cc1NC(=O)c1ccc(=O)n(Cc2ccccc2)c1	23µM*	x	u	x	-18%	x
CSCCC(NC(=O)COc1ccccc1)C(=O)N1CCN(c2ccccc2Cl)CC1 (stereo not given)	u	-15%	u	x	4%	x
CC(C)(C)OC(=O)N1CCC(c2c(C(=O)NCCN3CCC(Cc4ccccc4)CC3)cnn2-c2cccc(Cl)c2)CC1	3.7µM*	x	5.8µM*	x	u	x
CN(c1ccccc1)c1cc(=O)c2ccnc(N3CCOCC3)c2o1	x	x	x	x	17%[176 µM]	x
Cc1ccc(NC(=O)CN2CCC(NC(=O)Cc3ccccc3)CC2)cc1C	-15%	-15%	-7%	-6%	4%	7%
CCCN1C2=NCCN2c2cc(C)c(C)cc21	23µM*	-6%	-27%	-1%	-3%	u
COc1ccc([C@@H](NC(=O)c2ccc3nccn3c2)C2CC(O)C2)cn1 (stereo not given in full)	x	x	x	x	58%	x
CCn1ncc(C(=O)N2CCC(C3CCN(S(C)(=O)=O)CC3)C2)c1C (stereo not given)	x	x	x	x	35%	x
COCCCNCCCCOc1cccc(Br)c1	u	-5%	u	5%	-10%	3%
Cc1ccc(Cn2ccnc2SCC(=O)Nc2nc3ccccc3s2)cc1	-14%	x	-19%	x	-6%	x
Clc1ccccc1/C=N/Nc1cc(N2CCOCC2)ncn1	2%	u	22%	u	9%	27%
Cc1nc2c(cnn2C(C)C)cc1C(=O)N(C)Cc1ccc(Cl)c(Cl)c1	x	x	x	x	0%	x
Cc1cc(C)nc(-n2nc(C)cc2NC(=O)CNCc2ccccc2)n1	u	1%	-29%	u	-14%	5.6µM*
CC(C)c1ccc(NC(=O)C2(C)Cc3c(-c4ccc5c(c4)OCO5)ccnc3O2)cc1 (stereo not given)	u	x	23µM*	x	-11%	x
CCOC(=O)C(C)NC(=O)c1ccccc1 (stereo not given)	x	x	x	x	-23%	x
CCCN1C(=O)/C(=C\C=C2\N(CC)c3ccccc3C2(C)C)SC1=S	13µM*	-5%	16µM*	-4%	-17%	2%
Cc1ccc2c(c1)N(Cc1ccccc1)C(=O)C(C)S2 (stereo not given)	-12%	x	-14%	x	-36%	x
COc1cc(CNCCCN2CCOCC2)cc(Br)c1OCc1ccc(Cl)cc1	3.7µM*	u	3.7µM*	-27%	u	-9%
CC1CCN(c2ccc(NC(=O)C(Cc3ccccc3)NC(=O)c3cccs3)cc2)CC1 (stereo not given)	x	x	x	x	-10%	x
O=C(CCN1C(=O)/C(=C/c2cccs2)SC1=S)NC1=NCCS1	-24%	-7%	-7%	u	-19%	16µM*
Cc1cccc2cc(CN(CCN(C)C)C(=S)Nc3ccccc3)c(=O)[nH]c12	u	-29%	-30%	5%	1%	4%
CCCCCCOc1ccc(/C=C/C(=O)Nc2sc3c(c2C(=O)OC)CCC3)cc1OC	4.1µM*	x	7.3µM*	x	-13%	x
SMILES	DT40 TDP1 no CPT	ELG1 repair inh	TDP1 cell CPT	Gal4-VP16 FLuc	ALOX12 inh	RORgamma inh
Cc1ccc(-c2cc(C(=O)NCc3ccco3)c3ccccc3n2)cc1C	x	x	x	x	-8%	x
COc1ccc(-c2cc(N3CCC(NC(=O)c4ccc(C)c(F)c4)CC3)n[nH]2)cc1	x	x	x	x	21%	x
CN1CCCCCCN(CC2CCCCC2)[C@H]2CCC[C@H]2C1=O	x	x	x	x	57%	x
O=C(NCCc1ccc(Cl)cc1)C(=O)NCC(c1ccco1)S(=O)(=O)c1ccc(Cl)cc1 (stereo not given)	13µM*	x	16µM*	x	-5%	x
CCC(=O)N1CCN(c2ccc(NC(=O)c3c(OC)cccc3OC)cc2)CC1	x	x	x	x	14%	x
C[C@]12CC[C@@H]3c4ccc(O)cc4CC[C@H]3[C@@H]1CC[C@@H]2OC(=O)CCC(=O)O	1%	13%	0.73µM*	-3%	u	-8%
OCCOCCn1c(C(CO)Nc2nc(-c3cccc(Br)c3)cs2)nc2ccccc21 (stereo not given)	18µM*	x	u	x	1%	x
CCCc1nc(SCC(=O)N2CCC(C)CC2)c2c(=O)n(C)c(=O)n(C)c2n1	12µM*	u	16µM*	1%	5%	9%
O=[N+]([O-])c1ccc(-c2csc(Nc3ccccc3)[n+]2Cc2ccccc2)cc1	21µM*	u	21µM*	u	u	39%
Cc1ccc(S(=O)(=O)NCCc2csc(-c3cccc(F)c3)n2)cc1	15µM*	x	21µM*	x	u	x
CC(C)Cc1cc(C(=O)N2CCCC(C)(c3ccccc3)C2)no1 (stereo not given)	x	x	x	x	-1%	x
COc1ccc(N=c2nc(-c3ccc(C)cc3)n(-c3ccccc3)s2)cc1	3.5µM*	x	4µM*	x	x	x
O=C(CNC(=O)c1ccccc1)N=Nc1c(O)[nH]c2ccc(Br)cc12	-21%	-4%	u	u	u	-41%
CCOc1ccccc1NC(=S)N1CCC(c2nc3ccccc3o2)CC1	u	-15%	u	u	-23%	11µM*
COc1ccc(OC)c(CCNC(=O)c2ccc(CS(=O)Cc3ccc(Cl)cc3)o2)c1 (stereo not given)	u	-3%	23µM*	-11%	11%	22%
CCc1nnc(SCC(=O)Nc2ccccc2Cl)nc1CC	u	0%	16µM*!	-2%	u	0%
O=C(NCCc1c[nH]c2ccccc12)C(=O)NCC1OCCCN1S(=O)(=O)c1ccccc1 (stereo not given)	16µM*	u	-79%	-1%	-3%	21%
Cc1ccc2c(=O)cc(C(=O)Nc3nnc(C(C)C)s3)oc2c1	x	x	x	x	7%	x
CCOCCCNC(=O)C1CCCC(C(=O)NCCCOCC)C1 (stereo not given)	x	x	x	x	-9%	x
N#Cc1c(-c2ccccc2)nc(-c2ccccc2)nc1N1CCOCC1	u	15µM*	-17%	-3%	4%	-1%
